From PubChem
The list is not random: actives were taken first. Their share in the collection is about 18%.
LDHA inh: inhibitors of human lactate dehydrogenase A; P00338; purified LDHA, NADH/diaphorase-resazurin fluorescence; stronger effect = lower value; activity change, % (values are at about 110 or 230 µM); 0.15% of 480,000 active; AID 1347041; in the data active means activity change below about -30%; inconclusive means mostly about -25% to -30%;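 further: plate controls were DMSO wells for no effect and wells without enzyme for full effect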
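Enzyme activity of human lactate dehydrogenase 5 (2 nM; 0.06 mM NADH, 0.2 mM pyruvate, 5 min, RT) is measured via a resazurin/diaphorase fluorescence readout of residual NADH.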
TDP1 cell CPT: growth inhibition of DT40 Tdp1-/-;hTDP1 cells with camptothecin (screen for TDP1 inhibitors); chicken DT40 Tdp1-/-;hTDP1 cells + 20 nM CPT, ATP luminescence, 48 h; Potency, µM (highest dose often 46.2 µM), for inactives: at the top dose activity change, negative = growth inhibition, most hits filed as inhibitors; 12% of 420,000 active; further: potency means the concentration at half of the fitted maximal effect; nearly all actives have a fitted effect of over 55% in size
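Chicken DT40 Tdp1-/- cells complemented with human TDP1, 400 cells/well, exposed to compounds plus 20 nM camptothecin for at least 48 h at 37 C; viability read as ATP content by CellTiter-Glo luminescence.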
DT40 TDP1 no CPT: qHTS for Inhibitors of human tyrosyl-DNA phosphodiesterase 1 (TDP1): qHTS in cells in absence of CPT | Potency, µM (top dose mostly 46.2 µM), for the others: at the highest dose activity change, negative = growth inhibition, most hits filed as inhibitors | DT40 Tdp1-/- hTDP1 cells, no CPT, ATP luminescence, 48 h | 15% of 420,000 active; further: potency means the concentration at half of the fitted maximal effect; nearly all actives have a fitted effect of over 55% in size
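Luminescent ATP content (CellTiter-Glo) served as the growth readout. Knockout chicken DT40 cells expressing human TDP1 were exposed to compounds without camptothecin for a minimum 48 hr at 37 °C.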
VP16 counter: inhibits Gal4-VP16 luciferase reporter, ROR gamma counter-screen | Drosophila S2 Gal4-VP16 UAS-luciferase, luminescence, 20 h | Potency, µM (titrated, usually from 53.6 µM), for inactives: top-dose activity, negative = inhibition, hits mostly inhibitors | 3.5% of 310,000 active | AID 2546;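 further: Gal4-VP16 expression switched on by copper sulfate through the metallothionein promoter; potency means the concentration at half of the fitted maximal effect; nearly all actives have a fitted effect of over 50% in size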
RORgamma inh: blocks mouse ROR gamma transcriptional activity; P51450; Drosophila S2 Gal4-RORgamma UAS-luciferase reporter, 20 h; Potency, µM (top dose mostly 53.6 µM), for the others: top-dose activity change, negative = inhibition, actives largely listed as inhibitors; 5.4% of 310,000 active; AID 2551; further: potency means the concentration at half of the fitted maximal effect; nearly all actives have a fitted effect of over 60% in size
Target sequence (P51450 whole entry, looked up, the tested form may be a part): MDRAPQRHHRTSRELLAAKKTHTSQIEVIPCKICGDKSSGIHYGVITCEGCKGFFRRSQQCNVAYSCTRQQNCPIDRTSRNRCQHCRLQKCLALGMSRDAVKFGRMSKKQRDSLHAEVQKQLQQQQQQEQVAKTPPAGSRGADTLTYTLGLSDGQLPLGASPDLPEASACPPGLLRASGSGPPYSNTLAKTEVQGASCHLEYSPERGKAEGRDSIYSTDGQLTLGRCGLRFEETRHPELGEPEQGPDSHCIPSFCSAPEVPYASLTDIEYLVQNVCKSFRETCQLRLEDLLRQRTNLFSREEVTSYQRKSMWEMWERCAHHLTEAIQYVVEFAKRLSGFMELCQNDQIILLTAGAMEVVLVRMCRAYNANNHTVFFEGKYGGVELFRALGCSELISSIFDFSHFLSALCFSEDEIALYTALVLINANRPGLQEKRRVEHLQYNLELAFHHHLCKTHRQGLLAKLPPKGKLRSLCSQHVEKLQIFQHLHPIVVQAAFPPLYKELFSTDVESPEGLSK
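In this cell-based reporter format, copper sulfate (700 uM final) drives Gal4–ROR gamma fusion expression from a metallothionein promoter in Drosophila Schneider cells; compounds preincubated 1 hr, reporter read after 20 hr at ambient temperature.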
IL-1B inflam inh: inhibitors of inflammasome signaling (IL-1 beta secretion) | THP-1 LPS/ATP IL-1B secretion, AlphaLISA, 16 h; stronger effect = lower value | 4.7% of 360,000 active | activity change, % at 57.5 µM; in the data active means activity change below about -50%; inconclusive means mostly about -30% to -49%
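THP-1 cells pretreated 1 hr with compounds (up to 57.5 uM final), then stimulated with LPS (250 ng/mL final) plus ATP (1.25 mM final); secreted IL-1B measured by AlphaLISA after 16 hr, decreased signal indicating inhibition.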
Active calls of the source: *; ? = inconclusive; / = no result given; [ ] = remark or other dose. Unless noted, the call rests on the fitted dose curve; in most records, active means well fitted curve in the direction sought with a large enough effect; inconclusive means small, poorly fitted or top-dose-only effect, or another doubt; inactive means no such curve, though single readings can be large; an effect the other way counts as inactive or inconclusive. Unless noted, on the % scale 0 is the no-effect control and ±100 the full control effect.

SMILES	LDHA inh	TDP1 cell CPT	DT40 TDP1 no CPT	VP16 counter	RORgamma inh	IL-1B inflam inh
COc1ccc(-c2cc(=NCCC(=O)O)c3cc(C)ccc3o2)cc1	-7.2	-2.5%	-27.5%	-13.5%	-4.9%	-58.1*
COc1ccccc1CNC(=O)C(Cl)(Cl)Cl	-2.3	/	/	/	/	/
COc1ccc(CNC(=O)c2sc(=O)n(Cc3ccc(C)cc3)c2C)cc1OC	1.6	?	16.4µM*	/	/	-24.7
O=C1NC(=O)C(=Cc2ccc3ccccc3c2)C(=O)N1	-2.1	6.7%	-1.6%	5.9%	-13.7%	?
N#CC(C#N)=Cc1cc(O)c(O)c(O)c1	/	9.44µM*	15µM*	6.5%	?	/
c1cc2c(s1)C1CCCCC1OC21CN2CCC1CC2 (stereo unspecified)	4.0	/	/	/	/	/
COC(=O)N1CCC2(CCCN(C)C2)CC1	/	26.9%	-20.2%	9.6%	-16.1%	/
CC(C)c1ccc(N2C(=O)NC(=O)/C(=C\C=C\c3ccco3)C2=O)cc1	-9.9	?	?	4.47µM*	?	-99.9*
Fc1ccc(NC(=S)NCCc2cnc[nH]2)cc1	4.3	/	/	/	/	/
Cc1nc2ccc(NC(=O)C3COc4ccccc4O3)cc2s1 (stereo unspecified)	-10.5	?	?	4.4%	29.5%	0.1
c1ccc(N2CCCC3(CCNCC3)C2)nc1	/	?	16.4µM*	5.8%	19.3%	/
O=C(CI)c1ccc(Cl)cc1	-4.1	-20.2%	-4.0%	/	/	/
Cc1oc2ccc(OC(=O)N3CCOCC3)cc2c1C(=O)OC(C)C	-3.0	?	25.9µM*	-9.7%	22.7%	0.6
O=c1[nH]c(=O)n(Cc2ccc(F)cc2)c(O)c1C=Nc1ccc(Cl)cc1	-4.5	?	?	3.4%	-16.5%	1.0
Cc1ccc2c(c1)C=CC(C#N)N2C(=O)Oc1ccccc1 (stereo unspecified)	0.6	18.4µM*	16.4µM*	/	/	?
CCN1C(=O)/C(=C/c2ccc(N(CC)CC)cc2OC)C(=O)NC1=S	4.2	?	-17.0%	-3.5%	-25.8%	-55.0*
CC12CCC3C(CC=C4CC(O)CCC43C)C1C/C(=C\c1ccccc1F)C2=O (stereo unspecified)	-4.2	?	23.1µM*	-16.7%	?	22.8
CN1C(=O)NC(=O)[C@]2(Cc3ccccc3N3CCN(c4ccccc4)CC32)C1=O (stereo partly specified)	-0.9	?	?	13.0%	?	0.2
CCc1ccc(N2C(=O)NC(=O)C3(Cc4cc(C)ccc4N(C)C3)C2=O)cc1 (stereo unspecified)	-0.7	/	/	/	/	/
COc1ccc(CNC(=O)c2cnn3c(C)c(Cc4ccc(F)cc4)c(C)nc23)cc1	-7.5	16.4µM*	14.6µM*	/	/	/
C[C@H]1CCC/C=C/[C@@H]2C[C@H](O)C[C@H]2[C@H](O)/C=C/C(=O)O1	-13.6	0.581µM*	0.651µM*	-4.3%	17.4%	-52.9*
CCCCC/C=C\C[C@@H](/C=C/C=C\C/C=C\CCCC(=O)O)OO	/	-0.5%[0.628 µM]	13.9%[0.628 µM]	10.8%	-0.6%	/
CCCCn1c(=O)c(C(=O)Nc2cccc(C)c2)c(O)c2ccccc21	-3.2	5.8µM*	4.61µM*	17.1%	0.2%	24.8
CNc1oc(-c2ccc(C)cc2)nc1P(=O)(OC)OC	-15.8	/	/	/	/	/
N#Cc1nn(-c2c(Cl)cc(C(F)(F)F)cc2Cl)c(N)c1S(=O)C(F)(F)F (stereo unspecified)	/	9.62µM*	8.57µM*	20µM*	?	/
SMILES	LDHA inh	TDP1 cell CPT	DT40 TDP1 no CPT	VP16 counter	RORgamma inh	IL-1B inflam inh
CCOc1cc2c(cc1OCC)-n1cccc1C(c1cccc(OCC)c1O)NC2 (stereo unspecified)	-3.7	?	16.4µM*	-1.1%	9.7%	-19.2
COC(=O)Cn1cc(/C=C2\C(=O)NC(=O)N(c3ccc(OC)cc3)C2=O)c2ccccc21	8.0	?	2.31µM*	7.4%	?	?
C[C@]12CC[C@H]3[C@@H](CCC4=CC(=O)CC[C@@]43C)[C@@H]1CC[C@@H]2OC(=O)CCc1ccccc1	/	-13.3%[92.5 µM]	?	/	/	/
O=C(Nc1ccccc1)N1CC2(CCN(C(=O)Oc3ccccc3)CC2)C1	/	-16.4%	-10.5%	-10.3%	-7.8%	/
Cc1cccc(C)c1NC(=O)CN(C)CC(=O)Nc1ccc(C#N)c(Cl)c1	3.4	18.4µM*	13µM*	?	?	0.0
C[C@H]1CC[C@@H]2[C@@H](C)[C@H]3C(CC4C5CC=C6CC(O[C@@H]7O[C@H](CO)C(O[C@@H]8O[C@@H](C)[C@H](O)[C@@H](O)[C@H]8O)[C@H](O)[C@H]7O[C@@H]7O[C@@H](C)[C@H](O)[C@@H](O)[C@H]7O)CC[C@]6(C)C5CC[C@@]43C)N2C1 (stereo partly specified)	/	/	/	2.6%	0.1%	/
C#CCOS(=O)OC1CCCCC1Oc1ccc(C(C)(C)C)cc1 (stereo unspecified)	/	-25.8%	-23.7%	-23.5%	?	/
COc1ccc2nc(NC(=O)CCc3nc(C4=CCN(C)CC4)no3)sc2c1	0.7	-24.0%	-26.4%	-17.5%	?	-21.5
O=C(Nc1ccccc1)c1cc([N+](=O)[O-])ccc1N1CCNCC1	-5.5	-25.3%	-0.9%	-11.9%[10 µM]	-15.0%	27.0
O=[N+]([O-])/C=C/c1c(Cl)cccc1Cl	0.7	0.461µM*	1.3µM*	/	/	-98.9*
O=C(CN1CCCC2CCCCC21)c1ccc(I)cc1 (stereo unspecified)	/	-6.3%	-2.4%	/	/	/
Cc1noc(C)c1CC(=O)N1CCCC(N2CCN(c3ccccc3F)CC2)C1 (stereo unspecified)	-0.1	-10.8%	-14.0%	/	/	-3.9
CCCCCCOc1ccc(CN2CCN(CC)CC2)cc1	-8.3	?	23.1µM*	-18.9%	-27.8%	?
O=C(c1ccc(F)c([N+](=O)[O-])c1)N1CC2CC(C1)c1cccc(=O)n1C2 (stereo unspecified)	-1.3	-26.9%	?	-8.5%	-6.3%	-51.7*
OC[C@@H]1CCCN2CCCC[C@@H]12	/	4.3%	-6.7%	-2.7%	-15.2%	/
O=C(C[n+]1ccn(CCCNP2(=O)C=C(c3ccccc3)OC(c3ccccc3)=C2)c1)c1ccccc1	1.0	?	?	-11.0%	-3.8%	-54.6*
CCOC(=O)CNC(=O)CNC(=O)C(Cc1ccc(N(CCCl)CCCl)cc1)NC(C)=O (stereo unspecified)	1.6	1.3µM*	1.64µM*	-6.7%	-2.0%	?
C[N+]1(C)[C@@H]2CC[C@H]1CC(OC(=O)C(c1ccccc1)c1ccccc1)C2 (stereo partly specified)	-4.3	?	?	6.8%	-8.1%	2.1
CCOc1ccc(/C=C/C(=O)C(C(N)=O)=C2SCCS2)cc1	-3.6	?	?	-14.3%	13.0%	-4.5
Cc1cc(C)c2c(c1)-c1cc(C)nn1C(c1cccnc1)N2 (stereo unspecified)	-2.3	0.7%	-1.0%	3.0%	-19.0%	15.6
COc1cccc(OC)c1C(=O)Nc1nc(N)n(-c2ccccc2)n1	-16.2	2.1%	-1.4%	5.5%	-19.4%	-21.4
CCn1cc(C(=O)Cn2c(C)nc3ccccc32)c2ccccc21	2.5	/	/	/	/	/
